The source of these data is PubChem BioAssay AID588358 (NMMLSC, 2011).

The campaign covered roughly 310,000 compounds. About 1,500 (0.48%) were called active. The sample holds actives, similar compounds and a random draw of the others, so the mix is not that of the screen.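 The calls were made as follows: active = binding more than 3 SD below its plate's average and above zero; inconclusive = below that plate limit but binding exactly zero; inactive = the rest.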

This assay deals with Desmoglein-3 (Homo sapiens) (UniProt P32926). The assay is described as follows: inhibitors of pemphigus antibody binding to DSG3, primary screen, biochemical, bead-based, flow cytometry, scFv-GFP (AID 588358).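 Also: hits lower antibody fragment binding to DSG3.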 The settings on record: DSG3-coupled beads, scFv-anti-DSG3-GFP binding, at 10 µM, hits give low values.
Chain of Desmoglein-3 (Homo sapiens) (P32926 whole entry, looked up, the tested form may be a part): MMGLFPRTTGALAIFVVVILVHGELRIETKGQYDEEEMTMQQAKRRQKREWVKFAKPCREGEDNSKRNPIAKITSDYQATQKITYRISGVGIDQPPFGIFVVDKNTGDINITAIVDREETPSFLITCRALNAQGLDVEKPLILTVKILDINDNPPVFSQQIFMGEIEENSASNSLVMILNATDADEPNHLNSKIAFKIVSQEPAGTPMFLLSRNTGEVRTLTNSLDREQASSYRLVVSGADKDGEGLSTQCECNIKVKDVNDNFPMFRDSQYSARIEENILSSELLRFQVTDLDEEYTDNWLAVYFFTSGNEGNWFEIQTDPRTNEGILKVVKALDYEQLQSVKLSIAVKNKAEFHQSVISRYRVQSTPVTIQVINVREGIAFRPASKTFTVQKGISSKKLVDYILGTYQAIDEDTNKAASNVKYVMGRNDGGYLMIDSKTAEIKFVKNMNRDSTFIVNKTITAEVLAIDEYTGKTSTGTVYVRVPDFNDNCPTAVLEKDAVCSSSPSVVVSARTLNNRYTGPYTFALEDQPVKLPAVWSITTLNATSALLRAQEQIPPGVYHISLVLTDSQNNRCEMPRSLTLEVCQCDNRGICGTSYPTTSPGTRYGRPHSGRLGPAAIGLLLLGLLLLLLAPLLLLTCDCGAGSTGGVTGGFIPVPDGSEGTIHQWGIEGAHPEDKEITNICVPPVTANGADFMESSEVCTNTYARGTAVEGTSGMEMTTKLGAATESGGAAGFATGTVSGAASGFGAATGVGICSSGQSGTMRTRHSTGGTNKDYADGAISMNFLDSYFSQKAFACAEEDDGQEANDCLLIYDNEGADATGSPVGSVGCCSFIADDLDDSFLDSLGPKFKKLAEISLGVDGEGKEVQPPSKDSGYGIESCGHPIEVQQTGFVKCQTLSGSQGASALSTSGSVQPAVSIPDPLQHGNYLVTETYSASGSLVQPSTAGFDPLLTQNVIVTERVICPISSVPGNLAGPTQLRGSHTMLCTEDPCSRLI
With `COc1ccc(C(C)(C)C)cc1NC(=O)CN(C)C1=NS(=O)(=O)c2ccccc21`, the binding (percent of control) is 104% (inactive).

With `COc1ccc(NC(=O)CS(=O)(=O)c2ccccc2)cc1`, the binding (percent of control) is 103% (inactive).

With `Cc1ccc(S(=O)(=O)N2C[C@@H](C)[C@]3(C2)[C@H](O)[C@H](OC(=O)NCc2ccccc2)C[C@H]2C(=O)N(c4ccccc4)C(=O)[C@H]23)cc1`, the binding (percent of control) was 111% (inactive).

With `CCOC(=O)c1cnn2c(SC)ncnc12`, the binding (percent of control) was 105% (inactive).

As to `CN(C)c1cc[n+](Cc2ccccc2)cc1`, the binding (percent of control) was 99.9% (inactive).

For `O=[N+]([O-])c1ccc(N=NNc2ccc([N+](=O)[O-])cc2)cc1`, the binding (percent of control) is 44.4% (active).

Regarding `O=C(C1=C(O)C(=O)N(Cc2ccccc2)C1c1ccco1)c1ccco1` (stereo not drawn), the binding (percent of control) was 108% (inactive).

Regarding `Cc1ccnc(SC2CC(=O)N(c3ccccc3)C2=O)n1` (stereo not drawn), the binding (percent of control) is 95.7% (inactive).

`O=S1(=O)CCN(C2CCCCCCCCCCC2)CC1`: the binding (percent of control) was 96.7% (inactive).

Turning to `COc1ccc(NC(=O)C2CCC(CNC(=O)[C@@H]3Cc4ccccc4CN3)CC2)cc1` (stereo partly drawn), the binding (percent of control) was 104% (inactive).

As to `COc1cccc(/C=N/Nc2ccc(Cl)nn2)c1`, the binding (percent of control) was 98.6% (inactive).

`CCC(O)C1CCN(Cc2cn(-c3ccc(OC)cc3)nc2-c2cccc(F)c2)CC1` (stereo not drawn): the binding (percent of control) is 110% (inactive).

In the case of `Cc1ccc(NS(=O)(=O)c2ccc(-c3ccc(=O)[nH]n3)o2)c(C)c1`, the binding (percent of control) is 102% (inactive).

`COc1ccc2c(c1)c1ncn(Cc3ccccn3)c(=O)c1n2C`: the binding (percent of control) was 112% (inactive).

For `COc1cc(/C=C/C(=O)N2CCc3ccccc3C2)cc(OC)c1OC`, the binding (percent of control) is 68.1% (active).

Regarding `COC(=O)c1ccc(/C=N/NC(=O)C(=O)N2CCCCCC2)cc1`, the binding (percent of control) is 102% (inactive).

With `Cc1ccc(-c2nc(C#N)c(NCCCn3ccnc3)o2)cc1`, the binding (percent of control) was 66.2% (active).

Turning to `C=CC1=C(C(=O)O)N2C(=O)[C@@H](NC(=O)/C(=N/OCC(=O)O)c3csc(N)n3)[C@H]2SC1`, the binding (percent of control) was 68.8% (inactive).

For the compound `CCOC(=O)C1CCN(C(=O)/C=C/c2cc(OC)c(OC)c(OC)c2)CC1`, the binding (percent of control) was 101% (inactive).

As to `CCSc1nnc(SCC(=O)NNC(=O)c2ccccc2F)s1`, the binding (percent of control) is 115% (inactive).

As to `COC(=O)Cn1c(=NC(=O)c2cc(OC)c(OC)c(OC)c2)sc2cc(OC)ccc21`, the binding (percent of control) is 88.6% (active).

With `CN(C)C(CNC(=O)c1cccc(S(=O)(=O)N2CCc3ccccc3C2)c1)c1ccccc1` (stereo not drawn), the binding (percent of control) was 97.5% (inactive).

On to `CC(=O)Nc1c(-c2ccc(C)cc2)nc2ccc(Cl)cn12`, for which the binding (percent of control) was 98.5% (inactive).

As for `COc1ccc(N2CCN(c3ccc([N+](=O)[O-])nc3)CC2)cc1`, the binding (percent of control) was 77.8% (inactive).

For `Cc1ccc(S(=O)(=O)N2CCCCC2)cc1NC(=O)c1cccnc1`, the binding (percent of control) is 103% (inactive).

With `Cc1ccc2[nH]c3c(=O)n(Cc4ccccn4)cnc3c2c1`, the binding (percent of control) is 108% (inactive).

For the compound `O=C(Nc1ccc(F)c(Cl)c1)C1CCN(S(=O)(=O)c2cccnc2)CC1`, the binding (percent of control) is 109% (inactive).

`Cc1ccc(C(=O)NC(C)C(c2cccs2)N2CCOCC2)cc1C` (stereo not drawn): the binding (percent of control) is 92.7% (inactive).

In the case of `O=S(=O)(c1ccccc1)c1nc(-c2ccccc2F)oc1NCc1cccnc1`, the binding (percent of control) is 91.8% (active).

In the case of `CN(CC(=O)Nc1ccccc1[N+](=O)[O-])Cc1ccc(Br)cc1`, the binding (percent of control) was 104% (active).

In the case of `C[C@H](CO)N1C[C@H](C)[C@H](CN(C)C(=O)c2ccncc2)OCc2ccccc2-c2c(n(C)c3ccccc23)C1=O`, the binding (percent of control) was 103% (inactive).

On to `O=C(Nc1nnc(S(=O)(=O)N2CCCCCC2)s1)c1cccc(Br)c1`, for which the binding (percent of control) was 102% (inactive).

With `CCOc1cc(N2CCOCC2)c(OCC)cc1NC(=O)COc1cccc(Cl)c1`, the binding (percent of control) is 96.8% (inactive).

On to `Cc1ccc(Cc2c(-c3ccc(C)cc3)nc3c4ccccc4ccn23)cc1`, for which the binding (percent of control) is 109% (inactive).

For the compound `Cc1nc(-c2ccc(Cl)cc2)sc1C(=O)CBr`, the binding (percent of control) was 63.4% (active).

On to `Cc1ccc(NC(=O)CN2CCc3ccccc3C2)cc1C`, for which the binding (percent of control) is 120% (inactive).

As for `O=S(=O)(c1cccc(C(F)(F)F)c1)N1c2ccccc2-n2cccc2C1c1cccnc1` (stereo not drawn), the binding (percent of control) is 99.9% (inactive).

`Cc1cnc(C(=O)Oc2cccc(Cl)c2Cl)cn1`: the binding (percent of control) was -19.6% (active).

Regarding `O=C(NCC(=O)N1CCCC(C(F)(F)F)C1)c1ccccc1F` (stereo not drawn), the binding (percent of control) is 98.7% (inactive).

In the case of `CCN(CC)C(=O)C1=C(C)N(Cc2ccccc2)C(=O)C(CC(=O)NC(c2ccccc2)c2ccccc2)C1` (stereo not drawn), the binding (percent of control) was 107% (inactive).

For `O=S1(=O)CCN(Cc2ccccc2)CC1`, the binding (percent of control) was 96.1% (inactive).

As for `O=S(=O)(c1ccc(-c2ccccc2)cc1)N1CCCC1`, the binding (percent of control) is 95.9% (inactive).

Regarding `CN(C(=O)COC(=O)c1nc(Cl)ccc1Cl)C1CCS(=O)(=O)C1` (stereo not drawn), the binding (percent of control) is 109% (inactive).

As to `CC(C)CCOc1ccc(C(=O)Nc2cc(S(=O)(=O)N3CCOCC3)ccc2N2CCOCC2)cc1`, the binding (percent of control) is 102% (inactive).

As to `COc1ccc(/C=C/C(=O)N2CCCC2)cc1OC`, the binding (percent of control) was 105% (inactive).

As for `CC1CCCC(NC(=O)COC(=O)c2ccccc2C(=O)N(C)C2CCCCC2)C1C` (stereo not drawn), the binding (percent of control) was 98.5% (inactive).

On to `CC(=O)Nc1ccc(NC(=O)c2sc3nc4c(c(-c5ccc(C)cc5)c3c2N)CCC4)cc1`, for which the binding (percent of control) is 6.32% (active).

Consider `O=C(Nc1cc(F)ccc1F)c1ccc2c(=O)n3c(nc2c1)CCC3`, for which the binding (percent of control) is 98.5% (inactive).

With `CCOc1ccc(Cn2nnc(C(=O)Nc3ccc(OC)cc3OC)c2N)cc1`, the binding (percent of control) was 81.7% (active).

As to `C=CC1=C(C(=O)O)N2C(=O)[C@@H](NC(=O)/C(=N\OCC(=O)O)c3csc(N)n3)[C@H]2SC1`, the binding (percent of control) is 71% (active).

For the compound `COc1ccc(-n2cc(CN(C)Cc3n[nH]c(=O)[nH]3)c(-c3cccc(F)c3)n2)cc1`, the binding (percent of control) was 103% (inactive).

On to `CC(C)c1cc(C(=O)N(C)C2CCCN(Cc3ccccc3F)C2)n(C)n1` (stereo not drawn), for which the binding (percent of control) is 96.7% (inactive).

For the compound `Cc1cccc(NC(=O)Nc2ccc3c(c2)OCO3)n1`, the binding (percent of control) is 134% (inactive).

Regarding `CCN(CC)CCn1cnc2c1c(=O)[nH]c(=O)n2Cc1ccccc1`, the binding (percent of control) was 65.2% (active).

For the compound `COC(=O)c1ccc(CNC(=O)C2CCC(=O)N(Cc3cccc(F)c3)C2)cc1` (stereo not drawn), the binding (percent of control) was 97% (inactive).

With `Cc1ccc(S(=O)(=O)N2CCOCC2)cc1NC(=O)c1ccncc1`, the binding (percent of control) was 96.3% (inactive).

Consider `COC(=O)c1sccc1NC(=O)c1cc(OC)c(OC)c(OC)c1`, for which the binding (percent of control) is 81.8% (inactive).

For the compound `COc1cc2c(=O)n(C)c3ccccc3c2cc1OC`, the binding (percent of control) is 103% (inactive).

On to `CC(C)n1ncc2c(C(=O)N3CCN(Cc4cccs4)CC3)cc(C3CC3)nc21`, for which the binding (percent of control) was 101% (inactive).

For the compound `CNC(=O)c1ccc(CN(C)C(=O)c2cc(C3CC3)nc3c2cnn3C(C)C)cc1`, the binding (percent of control) is 105% (inactive).

Consider `COCCn1cnc2c1c(=O)n(Cc1ccc(Br)cc1)c(=O)n2Cc1ccccc1`, for which the binding (percent of control) was 125% (inactive).

For the compound `Cc1cc2cc3n(c2nn1)N=C(Cl)CC3`, the binding (percent of control) was 104% (inactive).

On to `O=C(CN1C(=O)c2ccc([N+](=O)[O-])cc2C1=O)Nc1nnc(C2CC2)s1`, for which the binding (percent of control) is 66.2% (active).

In the case of `CSc1ncc(Cl)c(C(=O)Nc2cc(C)ccc2C)n1`, the binding (percent of control) is 95% (inactive).

With `C#CCOc1ccc(/C=C2/C(=O)NN(c3ccccc3)C2=O)cc1OC`, the binding (percent of control) is 81.6% (active).

Turning to `O=C(c1cc(-c2ccc(O)cc2)on1)N1CCOCC1`, the binding (percent of control) is 104% (inactive).

Take `C#Cc1cc(N2CCN(C(=O)c3ccoc3)CC2)n2nc(-c3cccc(Cl)c3)cc2n1`: the binding (percent of control) is 96% (inactive).

On to `CCOc1ccc(NC(=O)NNC(=O)c2ccc(Cl)cc2Cl)cc1`, for which the binding (percent of control) was 103% (inactive).

As for `O=C(Nc1cccc(-n2cnnn2)c1)c1cccnc1`, the binding (percent of control) was 104% (inactive).

`O=C(CSc1ccc(C(F)(F)F)cc1[N+](=O)[O-])NCCOc1ccccc1`: the binding (percent of control) was 87.7% (active).

On to `CC(C)CCC(=O)Nc1cc(S(=O)(=O)N2CCOCC2)ccc1N1CCCC1`, for which the binding (percent of control) is 104% (inactive).

Regarding `COc1ccc(NC(=O)CSc2nnnn2-c2cccc(OC)c2)cc1`, the binding (percent of control) was 92.2% (inactive).

For the compound `COc1ccc(Cl)cc1NC(=O)CN(C)C(=O)c1cn(-c2ccccc2)nc1-c1cccs1`, the binding (percent of control) is 112% (inactive).
